Results as given in PubChem BioAssay (EPA / NIEHS).
“And” between values parts separate entries of the source, which are not always exact repeats. Equal entries are not always repeated. A structure can be active in one record and inactive in another. The source made the active and inactive calls. How the source made its calls: active means hit-call score of the fitted dose curve at least 0.9, where 1 is the maximum; inactive means score below 0.9.

Experiments:
[1] = APR_HepG2_NuclearSize_72hr: Apredica 72-hour HepG2 Assay for Nuclear Size (AID 2282925); details: high-content imaging, actives raise or lower the signal
In short: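 HepG2 cells dosed 72 h at 0.39–200 uM (10 concentrations, duplicate) in 0.5% v/v DMSO final. Fixed, Hoechst 33342-stained nuclei imaged; nuclear diameter measured by automated image analysis. Bidirectional fit versus DMSO.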

[2] = ATG_CRE_CIS: Attagene CIS-FACTORIAL HepG2 Assay for human cAMP Responsive Element (CRE) binding protein 3 (AID 2282926); details: HepG2 CRE cis-reporter, Attagene multiplexed mRNA; actives raise or lower the signal
In short: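 Endogenous CRE-binding activity in HepG2 is reported through a cis-regulated transfected reporter. Following a day of exposure, mRNA levels are determined by reverse transcription PCR and fluorescent fragment analysis; fits run in both directions versus DMSO.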

[3] = biological target: CCAAT/enhancer-binding protein beta (Homo sapiens) (UniProt P17676); assay: ATG_C_EBP_CIS: Attagene CIS-FACTORIAL HepG2 Assay for human CCAAT/Enhancer Binding Protein (C/EBP) beta (AID 2282927); details: HepG2 Attagene cis-factorial transcription factor reporter; actives raise or lower the signal
In short: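 Transiently transfected HepG2 (MRTU library, endogenous TF-driven promoters); 24 h dosing; total RNA → oligo(dT) RT → PCR → 6-FAM primer extension → HpaI digest → CE; fit bidirectionally vs DMSO.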

[4] = ATG_CMV_CIS: Attagene CIS-FACTORIAL HepG2 Assay for human CMV (Internal Marker) (AID 2282928); details: HepG2 CMV promoter reporter, transcription factor profiling; actives raise or lower the signal;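 further: endpoint acts as a background internal control marker rather than a target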
In short: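 After transient transfection of HepG2 with reporter transcription units driven by cis-regulatory promoters, cells receive test chemical for 24 h. Labeled reporter amplicons, digested with HpaI, are sized and quantified by capillary electrophoresis against DMSO.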

[5] = ATG_DR4_LXR_CIS: Attagene CIS-FACTORIAL HepG2 Assay for human Liver X Receptor (LXR), DR4 submotif (AID 2282929); details: HepG2 Attagene DR4 cis-reporter, mRNA transcription; actives raise or lower the signal
In short: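 Readout: reporter transcript fluorescence after RT-PCR and capillary electrophoresis, fitted bidirectionally against DMSO controls. Human HepG2 liver cells carried transiently transfected multiplexed reporter constructs; endogenous transcription factor activity measured 24 h post-dosing.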

[6] = biological target: Aryl hydrocarbon receptor (Homo sapiens) (UniProt P35869); assay: ATG_Ahr_CIS: Attagene CIS-FACTORIAL HepG2 Assay for human Aryl Hydrocarbon Receptor (Ahr) (AID 2282930); details: HepG2 AhR cis-factorial reporter transcription; actives raise or lower the signal
In short: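 Read-out: reporter mRNA quantified by RT-PCR with fluorescent primer extension and capillary electrophoresis. Human HepG2 liver cells carried transfected cis-promoter reporter units and were exposed to chemical for 24 h; gain or loss fitted relative to DMSO.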

[7] = ATG_AP_1_CIS: Attagene CIS-FACTORIAL HepG2 Assay for human Activator Protein 1 (AP-1) (AID 2282931); details: HepG2 Attagene cis-factorial AP-1 reporter mRNA; actives raise or lower the signal
In short: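 Reporter transcripts were measured 24 h after dosing by RT-PCR and capillary electrophoresis of fluorescent fragments. Cells: HepG2 carrying transfected cis-regulated reporter constructs reading endogenous factor activity. Gain or loss fitted against DMSO.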

[8] = ATG_AP_2_CIS: Attagene CIS-FACTORIAL HepG2 Assay for human Activator Protein 2 (AP-2) (AID 2282932); details: HepG2 AP-2 cis-reporter, Attagene transcription factor profiling; actives raise or lower the signal
In short: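 HepG2 cells transiently transfected with cis-element reporter units and exposed for 24 h. Reporter mRNA measured by RT-PCR, FAM labelling, HpaI digestion and capillary electrophoresis. Changes in either direction fitted relative to DMSO.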

[9] = ATG_BRE_CIS: Attagene CIS-FACTORIAL HepG2 Assay for human Bone Morphogenetic Protein (BMP) Response Element (BRE) (AID 2282933); details: HepG2 BMP response element reporter, Attagene transcription factor profiling; actives raise or lower the signal
In short: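 Fluorescence-labelled reporter cDNA fragments, separated by capillary electrophoresis, gave the signal for this component of a 52-readout multiplex. HepG2 cells were transfected, exposed to chemicals for 24 h, and compared with DMSO using bidirectional fitting.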

[10] = biological target: Retinoic acid receptor alpha (Homo sapiens) (UniProt P10276); assay: ATG_DR5_RAR_CIS: Attagene CIS-FACTORIAL HepG2 Assay for human Retinoic Acid Receptor Alpha (RARE), DR5 submotif (AID 2282934); details: HepG2 Attagene cis-factorial RARE DR5 reporter, mRNA; actives raise or lower the signal;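 on AC50: reporter responds to endogenous RAR alpha beta and gamma in HepG2 not RARA alone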
In short: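 Read-out: DR5-driven reporter transcript measured by RT-PCR, 6-FAM primer extension, HpaI digest and capillary electrophoresis. Human HepG2 liver cells carry transiently transfected cis-element reporter constructs; dosing lasts 24 h. Gain or loss of signal fitted against DMSO baseline.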

[11] = biological target: Transcription factor E2F1 (Homo sapiens) (UniProt Q01094); assay: ATG_E2F_CIS: Attagene CIS-FACTORIAL HepG2 Assay for human E2F Transcription Factor 1 (AID 2282935); details: HepG2 Attagene cis-reporter, E2F reporter RNA transcripts; actives raise or lower the signal
In short: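 Endogenous E2F1 activity read through cis-promoter reporter units transfected into HepG2. After 24 h compound treatment, reporter mRNA measured by RT-PCR, HpaI digestion and capillary electrophoresis. Bidirectional fit versus DMSO.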

[12] = ATG_E_Box_CIS: Attagene CIS-FACTORIAL HepG2 Assay for human Enhancer Box (E-box) (AID 2282936); details: HepG2 E-box cis-reporter transcription, actives raise or lower the signal
In short: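 HepG2 cells transiently transfected with multiplexed cis-element reporter units, dosed 24 h; reporter mRNA quantified by RT-PCR, 6-FAM labelling, HpaI digestion and capillary electrophoresis. E-box (USF1) signal fitted bidirectionally vs DMSO.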

[13] = ATG_M_61_CIS: Attagene CIS-FACTORIAL HepG2 Assay for M61 Transcription Factor (Internal Marker) (AID 2282937); details: HepG2 Attagene CIS-FACTORIAL M61 internal marker reporter; actives raise or lower the signal
In short: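 Readout: fluorescent reporter mRNA fragments resolved by capillary electrophoresis after RT-PCR. Transiently transfected human HepG2 cells carried MRTU constructs reporting endogenous TF activity; 24 h chemical exposure; gain or loss of signal fitted relative to DMSO.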

[14] = ATG_EGR_CIS: Attagene CIS-FACTORIAL HepG2 Assay for human Early Growth Response 1 (EGR1) (AID 2282938); details: HepG2 Attagene CIS-FACTORIAL EGR reporter mRNA; actives raise or lower the signal
In short: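 Read-out: fluorescent reporter-mRNA fragments resolved by capillary electrophoresis after RT-PCR, 24 h post-dose in transiently transfected HepG2. Endogenous transcription-factor activity reported via cis-element-regulated reporter units; gain or loss fitted relative to DMSO.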

[15] = ATG_M_19_CIS: Attagene CIS-FACTORIAL HepG2 Assay for M19 Transcription Factor (Internal Marker) (AID 2282939); details: HepG2 Attagene CIS-FACTORIAL M19 internal marker reporter; actives raise or lower the signal
In short: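 HepG2, MRTU transient transfection, 24 h dosing. Total RNA → RT-PCR → 6-FAM primer extension → HpaI digest → CE fluorescence. Bidirectional curve fit, DMSO negative control.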

[16] = ATG_ERE_CIS: Attagene CIS-FACTORIAL HepG2 Assay for Estrogen Response Element (ERE) (AID 2282940); details: HepG2 ERE cis-reporter, Attagene RNA transcript; actives raise or lower the signal
In short: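 After a 24 h chemical treatment, RNA from reporter-transfected HepG2 cells is reverse-transcribed, PCR-amplified and fluorescently labelled. Fragments separated by capillary electrophoresis give reporter signal; DMSO serves as negative control.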

[17] = ATG_Ets_CIS: Attagene CIS-FACTORIAL HepG2 Assay for human Erythroblast Transformation Specific (ETS) (AID 2282941); details: HepG2 ETS cis-reporter transcription, actives raise or lower the signal
In short: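 Human HepG2 hepatoma cells were transiently transfected with promoter-driven reporter constructs and treated for 24 hours. Reporter transcripts were quantified by RT-PCR with fluorescent primer extension; bidirectional curve fitting used DMSO as reference.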

[18] = biological target: Hepatocyte nuclear factor 3-beta (Homo sapiens) (UniProt Q9Y261); assay: ATG_FoxA2_CIS: Attagene CIS-FACTORIAL HepG2 Assay for human Forkhead box A2 (FOXA2) (AID 2282942); details: HepG2 cis-reporter transcription factor activity, 24 h; actives raise or lower the signal
In short: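 Readout: fluorescent reporter transcripts resolved by capillary electrophoresis after RT-PCR. Transiently transfected HepG2, 24 h compound exposure, endogenous TF activity at cis promoter elements. Gain or loss of signal fitted relative to DMSO.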

[19] = ATG_FoxO_CIS: Attagene CIS-FACTORIAL HepG2 Assay for human Forkhead box O (FoxO) (AID 2282943); details: HepG2 Attagene cis-reporter, FoxO element, mRNA; actives raise or lower the signal
In short: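 Read-out: fluorescence of 6-FAM-labelled reporter cDNA fragments resolved by capillary electrophoresis. Transiently transfected HepG2 cells were dosed for 24 h; activity fitted in both directions relative to DMSO controls.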

[20] = ATG_GATA_CIS: Attagene CIS-FACTORIAL HepG2 Assay for human GATA Binding Protein (AID 2282944); details: HepG2 GATA cis-element reporter, Attagene multiplex mRNA; actives raise or lower the signal
In short: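 Cells: HepG2, transiently transfected with cis-regulated reporter transcription units. Exposure: 24 h. Detection: RT-PCR plus capillary electrophoresis of FAM-labeled fragments. Analysis: bidirectional, DMSO as baseline.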

Measured: AC50

Chain of CCAAT/enhancer-binding protein beta (Homo sapiens) (P17676 whole entry, looked up): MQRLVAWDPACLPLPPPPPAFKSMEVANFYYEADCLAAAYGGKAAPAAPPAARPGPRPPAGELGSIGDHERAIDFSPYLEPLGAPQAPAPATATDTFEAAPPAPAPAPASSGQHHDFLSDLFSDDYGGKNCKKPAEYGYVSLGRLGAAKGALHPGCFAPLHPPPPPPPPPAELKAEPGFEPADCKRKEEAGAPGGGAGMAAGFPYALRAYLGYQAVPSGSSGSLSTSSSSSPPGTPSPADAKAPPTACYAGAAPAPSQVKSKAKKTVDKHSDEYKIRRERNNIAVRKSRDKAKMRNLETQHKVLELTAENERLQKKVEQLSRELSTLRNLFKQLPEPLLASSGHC
Chain of Transcription factor E2F1 (Homo sapiens) (Q01094 whole entry, looked up): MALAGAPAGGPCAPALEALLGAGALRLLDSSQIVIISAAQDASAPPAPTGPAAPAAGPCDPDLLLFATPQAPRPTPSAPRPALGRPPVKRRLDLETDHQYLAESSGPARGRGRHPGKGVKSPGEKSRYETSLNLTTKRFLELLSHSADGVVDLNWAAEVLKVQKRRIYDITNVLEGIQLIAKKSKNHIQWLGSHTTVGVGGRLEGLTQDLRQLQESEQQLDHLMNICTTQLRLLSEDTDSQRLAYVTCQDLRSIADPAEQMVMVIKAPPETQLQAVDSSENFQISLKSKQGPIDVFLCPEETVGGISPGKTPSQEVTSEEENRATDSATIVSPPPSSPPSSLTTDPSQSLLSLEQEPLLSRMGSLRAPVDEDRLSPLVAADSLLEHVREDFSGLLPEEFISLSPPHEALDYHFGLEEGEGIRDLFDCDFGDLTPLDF
Chain of Hepatocyte nuclear factor 3-beta (Homo sapiens) (Q9Y261 whole entry, looked up): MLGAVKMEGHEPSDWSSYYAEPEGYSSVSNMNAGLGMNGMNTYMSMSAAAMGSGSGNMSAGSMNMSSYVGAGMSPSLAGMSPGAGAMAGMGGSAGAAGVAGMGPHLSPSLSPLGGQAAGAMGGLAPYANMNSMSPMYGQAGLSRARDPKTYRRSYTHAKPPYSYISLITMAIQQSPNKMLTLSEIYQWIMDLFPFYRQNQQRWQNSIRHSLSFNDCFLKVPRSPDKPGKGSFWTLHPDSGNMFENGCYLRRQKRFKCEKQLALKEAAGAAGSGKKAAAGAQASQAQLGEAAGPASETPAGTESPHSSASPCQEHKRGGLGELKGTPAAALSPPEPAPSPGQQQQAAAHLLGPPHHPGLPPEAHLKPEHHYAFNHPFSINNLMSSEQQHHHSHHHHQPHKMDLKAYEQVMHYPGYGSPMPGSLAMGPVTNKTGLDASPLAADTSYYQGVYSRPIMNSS
Chain of Retinoic acid receptor alpha (Homo sapiens) (P10276 whole entry, looked up): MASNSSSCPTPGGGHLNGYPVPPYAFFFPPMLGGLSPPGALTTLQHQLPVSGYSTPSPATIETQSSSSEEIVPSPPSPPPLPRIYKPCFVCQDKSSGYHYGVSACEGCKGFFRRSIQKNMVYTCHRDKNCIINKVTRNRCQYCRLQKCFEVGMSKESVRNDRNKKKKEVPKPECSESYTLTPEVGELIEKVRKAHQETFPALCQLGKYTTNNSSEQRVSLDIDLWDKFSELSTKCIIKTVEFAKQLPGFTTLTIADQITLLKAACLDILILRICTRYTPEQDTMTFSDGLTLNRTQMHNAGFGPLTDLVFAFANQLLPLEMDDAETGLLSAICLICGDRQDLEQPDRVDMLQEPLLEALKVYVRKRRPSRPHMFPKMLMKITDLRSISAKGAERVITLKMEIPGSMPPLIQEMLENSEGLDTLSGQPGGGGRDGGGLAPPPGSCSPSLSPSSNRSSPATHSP
Chain of Aryl hydrocarbon receptor (Homo sapiens) (P35869 whole entry, looked up): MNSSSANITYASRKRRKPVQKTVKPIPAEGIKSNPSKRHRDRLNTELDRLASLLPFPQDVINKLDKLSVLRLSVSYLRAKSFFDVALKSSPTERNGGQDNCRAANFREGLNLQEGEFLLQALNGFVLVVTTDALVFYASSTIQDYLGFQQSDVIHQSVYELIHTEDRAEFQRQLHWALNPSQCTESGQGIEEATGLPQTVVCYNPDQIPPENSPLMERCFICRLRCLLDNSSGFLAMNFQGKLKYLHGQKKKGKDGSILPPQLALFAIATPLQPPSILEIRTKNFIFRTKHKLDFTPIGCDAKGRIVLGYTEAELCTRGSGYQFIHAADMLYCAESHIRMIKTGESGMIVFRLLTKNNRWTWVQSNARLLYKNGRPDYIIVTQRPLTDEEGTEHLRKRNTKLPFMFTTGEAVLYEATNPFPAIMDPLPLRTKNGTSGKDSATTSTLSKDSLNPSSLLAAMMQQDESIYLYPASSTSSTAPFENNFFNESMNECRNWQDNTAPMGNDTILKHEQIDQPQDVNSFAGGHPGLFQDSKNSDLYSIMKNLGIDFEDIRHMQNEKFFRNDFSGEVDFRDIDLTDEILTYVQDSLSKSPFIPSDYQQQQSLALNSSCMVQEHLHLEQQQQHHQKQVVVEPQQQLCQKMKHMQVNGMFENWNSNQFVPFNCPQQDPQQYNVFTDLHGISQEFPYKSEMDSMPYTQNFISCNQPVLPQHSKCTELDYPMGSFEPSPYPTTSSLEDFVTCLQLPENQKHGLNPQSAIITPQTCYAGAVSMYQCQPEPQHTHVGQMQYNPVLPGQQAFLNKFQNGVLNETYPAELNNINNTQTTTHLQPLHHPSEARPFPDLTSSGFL

C#CCOS(=O)OC1CCCCC1Oc1ccc(C(C)(C)C)cc1 (stereo unspecified)
inactive: [1] | [4] | [5] | [6] | [8] | [10] | [11] | [12] | [13] | [15] | [16] | [17] | [18] | [19] | [20]
active: [2] 994 nM | [3] 658 nM | [7] 1550 nM | [9] 1160 nM | [14] 1460 nM

CCCN(CCC)c1c([N+](=O)[O-])cc(S(N)(=O)=O)cc1[N+](=O)[O-]
inactive: [2] | [3] | [4] | [5] | [6] | [7] | [8] | [9] | [10] | [11] | [12] | [13] | [14] | [15] | [16] | [17] | [18] | [19] | [20]
active: [5] 4.79 µM and 11.1 µM | [10] 1.22 µM and 1.19 µM

Cc1c(F)c(F)c(COC(=O)C2C(/C=C(\Cl)C(F)(F)F)C2(C)C)c(F)c1F (stereo unspecified)
inactive: [1] | [2] | [3] | [4] | [5] | [6] | [7] | [8] | [9] | [10] | [11] | [12] | [13] | [14] | [15] | [16] | [17] | [18] | [19] | [20]
